Several values for one entry are separate records, joined by “and”; a condition that tells them apart may be missing. Identical values can stand only once. About 83,000 compounds went through this panel and 20% of them were active in at least one assay; those are over-represented in the sample as a whole.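 A percent growth of 40 corresponds to 60% growth inhibition; 0 means no net growth; -100 means all cells died. Active threshold: below 10.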 Activity calls are given as the source filed them.
Test system: MDA-MB-468 breast
Experiment: NCI-60 one-dose screen, 48 h (100 = growth as untreated, 0 = no growth, -100 = all killed)
Details: 10 µM unless noted

Compound	growth
CNc1nc(NC2CCCC2)nc(Sc2ccc(OC)cc2)n1	42.5% [100 µM] (inactive)
COC(=O)c1ccc2[nH]c(O)c(C(=Nc3ccc(N(C)C(=O)CN4CCN(C)CC4)cc3)c3cccc(OC)c3)c2c1	37.3% (inactive)
CCN1CCN(C(=O)[C@]23CC[C@@H](C)[C@H](C)[C@H]2C2=CC[C@@H]4[C@@]5(C)C/C(=C/c6cccc(OC)c6OC)C(=O)C(C)(C)[C@@H]5CC[C@@]4(C)[C@]2(C)CC3)CC1	16.4% (inactive)
CN1CCOCCN(C)Cc2ccc3ccc(cc3c2)CN(C)CCOCCN(C)Cc2ccc3ccc(cc3c2)C1	52.9% (inactive)
Cc1c(C(N)=O)sc2ncn(CC(=O)NN=C3CCCCC3)c(=O)c12	109% (inactive)
CCCn1nc(C(=O)N(C)Cc2ccccc2)c2c1CCC(N1CCc3ccccc31)C2 (stereo not given)	92.8% (inactive)
COc1cc(CCC[P+](c2ccccc2)(c2ccccc2)c2ccccc2)cc2c1OCO2	-22.7% (active)
C=C1CCC2C3(C)COC(c4c(OC)cccc4OC)OC3CCC2(C)C1C/C=C1/C(=O)OCC1O (stereo not given)	20.2% (inactive)
CC1CC(=O)C2=C(C1)Nc1ccc(Br)cc1CC2c1c[nH]c2ccc(Br)cc12 (stereo not given)	-3.65% (active)
CCOC(=O)c1cc(C(=O)c2ccc(OC)c(OC)c2)n2c1ccc1ccc3cccnc3c12	38.5% (inactive)
CC1(C)CC[C@]2(C(=O)O)CC[C@]3(C)C(=CC[C@@H]4[C@@]5(C)C/C(=C/c6cccnc6)[C@H](O)C(C)(C)[C@@H]5CC[C@]43C)[C@@H]2C1	4.01% [100 µM] (active)
CCOc1cccc(/C=N/NC(=O)c2ccccc2Nc2ccnc(C(F)(F)F)c2)c1O	-23.6% (active)
Cc1nc(N)sc1Sc1nc2ccc(Cl)cc2c(=O)n1-c1ccc(Oc2ccccc2)cc1	76.6% (inactive)
CC(C)NCC(O)COc1ccc(CCOCC2CC2)cc1 (stereo not given)	103% (inactive)
Cc1ccc(S(=O)(=O)OC[C@@]2(C)CC[C@]3(C)CC[C@]4(C)C(=CC[C@@H]5[C@@]6(C)CCCNC(C)(C)[C@@H]6CC[C@]54C)[C@@H]3C2)cc1	-85.5% (active)
COC(=O)/C=C1/SC(=Nc2cccc(Cl)c2)N(CCc2c[nH]c3ccc(O)cc23)C1=O	24.7% (inactive)
O=C(Nc1nc(-c2ccc(Br)cc2)cs1)c1cc(-c2ccc(Br)cc2)nc2ccc(Cl)cc12	102% (inactive)
Nc1ccn([C@@H]2O[C@H](COP(=O)(O)O[C@@H]3C[C@H](n4cc(F)c(=O)[nH]c4=O)O[C@@H]3COP(=O)(O)O[C@@H]3C[C@H](n4cc(F)c(=O)[nH]c4=O)O[C@@H]3COP(=O)(O)O[C@@H]3C[C@H](n4cc(F)c(=O)[nH]c4=O)O[C@@H]3COP(=O)(O)O[C@@H]3C[C@H](n4cc(F)c(=O)[nH]c4=O)O[C@@H]3COP(=O)(O)O[C@@H]3C[C@H](n4cc(F)c(=O)[nH]c4=O)O[C@@H]3COP(=O)(O)O[C@@H]3C[C@H](n4cc(F)c(=O)[nH]c4=O)O[C@@H]3COP(=O)(O)O[C@@H]3C[C@H](n4cc(F)c(=O)[nH]c4=O)O[C@@H]3COP(=O)(O)O[C@@H]3C[C@H](n4cc(F)c(=O)[nH]c4=O)O[C@@H]3COP(=O)(O)O[C@@H]3C[C@H](n4cc(F)c(=O)[nH]c4=O)O[C@@H]3COP(=O)(O)O[C@@H]3C[C@H](n4cc(F)c(=O)[nH]c4=O)O[C@@H]3COP(=O)(O)OCCOCCOCCOCCOCCOCCO)[C@H](O)C2O)c(=O)n1 (stereo not given in full)	77% (inactive)
COc1cc(/C=C/c2cc(/C=C/c3ccc(O)c(OC)c3)n(-c3ccccc3)n2)ccc1O	-31.9% (active)
CNS(=O)(=O)c1cccc(-c2ccc3c4c(n(C)c(=O)c3c2)-c2ccccc2C4=O)c1	83.4% (inactive)

Compound	growth
CCN(CC)CCCC(C)N(Cc1ccccc1)CC(O)c1ccc(Cl)cc1 (stereo not given)	91.2% (inactive) and 104% (inactive)
CC(C)c1cc(N=O)cc(C(C)C)c1O	81.8% (inactive)
COc1ccc(C2CC(c3cnccn3)=NN2)cc1OC (stereo not given)	105% (inactive)
CC(=O)Nc1ccc(C=Nc2ccc3ccccc3c2)cc1	107% (inactive)
N=C(N)c1ccc(OCCSCCOc2ccc(C(=N)N)cc2)cc1	40.1% (inactive)
Ic1cccs1	103% (inactive)
OCC1OC(n2ccc3c(NO)ncnc32)C(O)C1O (stereo not given)	-88.8% (active)
COc1ccc(OC)c(C(=O)Nc2cccc(-c3cc(=O)c4ccccc4o3)c2)c1	92.9% (inactive)
O=C(/C=C/c1c(Cl)nc2sccn12)c1ccc(F)c(F)c1	35.4% (inactive)
CC(C)(C)CC1(C)NC(=O)NC1=O (stereo not given)	96.1% (inactive)
CC(C)(C)c1ccc(OCCOC(=O)CBr)cc1	87.6% (inactive)
CCC(C)(CC)c1ccc(O)c(C)c1	101% (inactive)
COc1ccc(NC(=O)C2CC3C=CC2C3)c([N+](=O)[O-])c1 (stereo not given)	93.1% (inactive)
COC1=CC(c2ccc[nH]2)=N/C1=C\c1[nH]c(C)c(CC(=O)OCc2ccccc2)c1CCC(=O)OCc1ccccc1	-31.2% (active)
Cc1cc(NC(=O)CSCC(=O)O)no1	114% (inactive)
O=[N+]([O-])c1cnc(N2CCN(CC3CC3)CC2)nc1N1CCN(CC2CC2)CC1	76.9% (inactive)
C=C1C(=O)O[C@H]2[C@H]1CC/C(C=Nc1c(N)cc(C(F)(F)F)cc1C(F)(F)F)=C\CC[C@@]1(C)O[C@@H]21	-58.1% (active)
Cn1cc(-c2cc3ncnc(Nc4ccc(CC(=O)Nc5cc(C(C)(C)C)on5)cc4)c3s2)cn1	31.5% (inactive)
Nc1nc(Nc2ccccc2SSc2ccccc2Nc2nc(N)nc(C(Cl)(Cl)Cl)n2)nc(C(Cl)(Cl)Cl)n1	86.6% (inactive)
O=C(Nc1ccncc1)C(=O)c1cn(S(=O)(=O)c2cccc(Cl)c2F)c2ccccc12	33% (inactive)
